Test systems include NCI-H23 lung; NCI-H226 lung; NCI-H322M lung; HOP-62 NSCLC; NCI-H460 lung; HOP-92 NSCLC; NCI-H522 lung; A549/ATCC NSCLC; 786-0 renal; COLO 205 colon; DU-145 prostate; MALME-3M melanoma; MDA-MB-231 breast; RXF 393 renal; SF-268 CNS; SF-295 CNS; SF-539 CNS; UACC-257 melanoma; M14 melanoma.
What all share (test): NCI-60 one-dose screen, 48 h (100 = growth as untreated, 0 = no growth, -100 = all killed)
Common to all, as to settings: 10 µM unless noted

Compounds without any hit were thinned out: in the full panel of roughly 83,000, 20% have a hit.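 Method: cells in 96-well plates; compound added at one concentration; 48 h incubation; percent growth measured; values under 10 scored active.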 Values without a mark were called inactive. Active and inactive are the calls of the source.

Take `CC(=O)c1cc2c(N)c(C(=O)Nc3cccc(Cl)c3)sc2nc1C`: the growth is 91% in the test on NCI-H23 lung; 87.3% with NCI-H226 lung; 77.7% in the test on NCI-H322M lung; 90.4% in the test on HOP-62 NSCLC; 45.7% in the test on NCI-H460 lung; 58.3% in the test on HOP-92 NSCLC. Further, the growth is 72.9% in the test on NCI-H522 lung; 39.3% in the test with A549/ATCC NSCLC; 89.1% with 786-0 renal; 40.7% in the test with COLO 205 colon; 87.3% in the test with DU-145 prostate; 102% in the test with MALME-3M melanoma. Moreover, the growth in the test on MDA-MB-231 breast was 87.5%; in the test on RXF 393 renal, 79.7%; in the test with SF-268 CNS, 93.2%; in the test on SF-295 CNS it was 84.3%; in the test with SF-539 CNS it was 85.3%; in the test with UACC-257 melanoma, 82.5%. The growth in the test on M14 melanoma was 67.1%.

As for `COc1ccc(SC2c3ccc(O)cc3Oc3nc(N)c(C#N)c(N)c32)cc1` (configuration not stated), the growth in the test on NCI-H23 lung is 93.3%; with NCI-H226 lung, 117%; in the test with NCI-H322M lung it was 79.2%; in the test with HOP-62 NSCLC, 64.4%; with NCI-H460 lung, 79.3%; with HOP-92 NSCLC it was 112%. Besides, the growth is 86.3% in the test with NCI-H522 lung; 84.6% in the test with A549/ATCC NSCLC; 81.6% in the test on 786-0 renal; 115% in the test on COLO 205 colon; 93.1% with DU-145 prostate; 99.3% in the test on MALME-3M melanoma. In addition, the growth was 101% in the test on MDA-MB-231 breast; 122% with RXF 393 renal; 57.3% with SF-268 CNS; 76.8% with SF-295 CNS; 52.1% in the test on SF-539 CNS; 106% in the test on UACC-257 melanoma. Further, in the test on M14 melanoma, the growth was 105%.

For the compound `CCOc1cccc(Nc2nc(N)nc3[nH]c4ccc(O)cc4c23)c1`, the growth with NCI-H23 lung is 68.5%; in the test on NCI-H226 lung it was 79.5%; with NCI-H322M lung, 65.1%; in the test with HOP-62 NSCLC, 61.7%; in the test on NCI-H460 lung, 82%; with HOP-92 NSCLC, 25.9%. The growth with NCI-H522 lung is 49.2%; in the test with A549/ATCC NSCLC, 46.6%; with 786-0 renal, 52.8%; in the test on COLO 205 colon, 96.9%; with DU-145 prostate, 49%; in the test with MALME-3M melanoma, 96.9%. For the same compound, the growth in the test on MDA-MB-231 breast is 54.8%; with RXF 393 renal, 43%; in the test with SF-268 CNS, 44.6%; in the test with SF-295 CNS, 68.1%; in the test on SF-539 CNS, 81.4%; with UACC-257 melanoma it was 88.6%. For the same compound, the growth in the test on M14 melanoma is 75.3%.

In the case of `COc1ccc(/C=N/C2=NNC(C)(c3ccccc3O)N2C(Cc2c[nH]c3ccccc23)C(=O)O)cc1` (configuration not stated), the growth in the test on NCI-H23 lung is 22.8%; in the test on NCI-H226 lung, 53.2%; in the test on NCI-H322M lung, 56.1%; in the test on HOP-62 NSCLC, 32.7%; with NCI-H460 lung it was 20.4%; with HOP-92 NSCLC it was 2.13% (active). Also, the growth with NCI-H522 lung is 18.9%; with A549/ATCC NSCLC it was 42.5%; with 786-0 renal, 58.3%; in the test with COLO 205 colon, 8.42% (active); in the test on DU-145 prostate it was 58.9%; with MALME-3M melanoma it was 12.9%. Further, the growth in the test on MDA-MB-231 breast was 28.8%; in the test with RXF 393 renal, 35.5%; with SF-268 CNS, 40.2%; with SF-295 CNS, 35.3%; in the test on SF-539 CNS, 45.2%; in the test with UACC-257 melanoma, 23.5%. In addition, the growth in the test with M14 melanoma is 10.8%.

For the compound `CN(C)c1ncc(C#Cc2c(F)cccc2F)c2ccccc12`, the growth with NCI-H23 lung is 89.9%; in the test with NCI-H226 lung, 89.4%; with NCI-H322M lung, 88.5%; in the test with HOP-62 NSCLC it was 88.1%; in the test with NCI-H460 lung it was 84%; in the test on HOP-92 NSCLC, 40.4%. Also, the growth in the test on NCI-H522 lung is 70.7%; in the test on A549/ATCC NSCLC, 86.5%; with 786-0 renal, 105%; with COLO 205 colon, 98.7%; with DU-145 prostate, 97.4%; in the test with MALME-3M melanoma, 113%. The growth in the test on MDA-MB-231 breast was 80.2%; in the test with RXF 393 renal, 93.2%; in the test with SF-268 CNS it was 87.2%; in the test with SF-295 CNS, 102%; in the test on SF-539 CNS, 94.5%; in the test with UACC-257 melanoma, 99%. In addition, in the test on M14 melanoma, the growth is 86.3%.

For the compound `Clc1ccc2c(NCCNc3nc(Cl)nc4ccccc34)ccnc2c1`, the growth is -61.7% (active) with NCI-H23 lung; -80% (active) in the test with NCI-H226 lung; -26.4% (active) with NCI-H322M lung; -68.6% (active) with HOP-62 NSCLC; -65.4% (active) in the test on NCI-H460 lung; -67.6% (active) in the test with HOP-92 NSCLC. Also, the growth was -84.6% (active) in the test with NCI-H522 lung; -88% (active) in the test with A549/ATCC NSCLC; -94.1% (active) in the test with 786-0 renal; -85.8% (active) in the test on COLO 205 colon; -3.33% (active) in the test with DU-145 prostate; -87.3% (active) in the test on MALME-3M melanoma. For the same compound, the growth is -87.8% (active) with MDA-MB-231 breast; -77.2% (active) in the test on RXF 393 renal; -58.1% (active) in the test with SF-268 CNS; -76.7% (active) in the test with SF-295 CNS; -84% (active) in the test on SF-539 CNS; 91.1% with UACC-257 melanoma. Further, the growth in the test with M14 melanoma is -89.1% (active).

For `CC(C)(C)OC(=O)N1CC(Cn2cc(C(F)(F)F)c3c(Cl)ncnc32)C1`, the growth in the test on NCI-H23 lung was -68.9% (active); in the test with NCI-H226 lung it was 63.8%; in the test with NCI-H322M lung, -90.2% (active); in the test with HOP-62 NSCLC, -83.7% (active); with NCI-H460 lung, -59% (active); in the test with HOP-92 NSCLC, -64.5% (active). Moreover, the growth with NCI-H522 lung is 39.9%; in the test on A549/ATCC NSCLC, 5.78% (active); in the test on 786-0 renal, 107%; with COLO 205 colon, 63.8%; in the test on DU-145 prostate, -100% (active); in the test with MALME-3M melanoma it was 80.6%. For the same compound, the growth with MDA-MB-231 breast was 0.765% (active); with RXF 393 renal it was -63.7% (active); with SF-268 CNS, -86.9% (active); with SF-295 CNS it was 30.4%; in the test on SF-539 CNS, 79.9%; in the test on UACC-257 melanoma, -37.9% (active). In the test with M14 melanoma, the growth was -87.4% (active).

Regarding `O=C(Nc1ccc(F)cc1)Nc1ccc(Cl)c([N+](=O)[O-])c1`, the growth with NCI-H23 lung is -1.96% (active); in the test on NCI-H226 lung, 16%; in the test with NCI-H322M lung, 28.4%; with HOP-62 NSCLC, 38.8%; in the test with NCI-H460 lung, 3.03% (active); with HOP-92 NSCLC, -8.16% (active). In addition, the growth was 2.42% (active) in the test with NCI-H522 lung; 17.1% in the test with A549/ATCC NSCLC; 26.7% with 786-0 renal; 12% with COLO 205 colon; 18.9% in the test on DU-145 prostate; 27.4% in the test with MALME-3M melanoma. Also, the growth in the test on MDA-MB-231 breast is 40%; in the test with RXF 393 renal, 51.1%; in the test with SF-268 CNS, 32.7%; in the test on SF-295 CNS, 8.17% (active); in the test on SF-539 CNS it was 36.2%; in the test with UACC-257 melanoma, 34.9%. Further, the growth in the test with M14 melanoma was 24%.

For the origin of these results see PubChem BioAssay (NCI).
